# Compound activity deposited in PubChem by National Center for Advancing Translational Sciences (NCATS).
# Only some compounds are listed: those with a hit (about 7.4% of all), similar ones and a draw of the others.
# Rab9 prom act = activators of Rab9 promoter; Huh7 Rab9 promoter-luciferase reporter, luminescence, 24 h; Potency, µM (highest dose often 9.22 µM), for inactives: at the top dose activation, negative = inhibition, actives largely listed as activators; actives 2.8% (n = 320,000); note: % of control where 0% means no effect; nearly all actives have a fitted effect of over 60% in size
#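 Steps: seed 1500 Huh7 Rab9-luc cells per well, rest 2 h at 37 °C; add compound in DMSO; incubate 24 h; add luciferase reagent, 10 min ambient; read luminescence.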
# NPC1 prom act = activators of NPC1 promoter. actives 2.4% (n = 320,000). Potency, µM (highest dose often 9.22 µM), for inactives: at the highest dose activation, most hits filed as activators. AID 485313. Huh7 NPC1 promoter luciferase reporter, 24 h; note: % of control where 0% means no effect; nearly all actives have a fitted effect of over 60% in size
#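 Quantitative HTS used a cell-based reporter: Huh7 cells stably bearing the NPC1 promoter upstream of luciferase were treated with compounds for 24 h, and promoter activation was read as luminescence.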
# FLuc counter = firefly luciferase modulation, counter-screen for miR-21 project; P08659; purified FLuc, Km substrates, luminescence inhibition; Potency, µM (top dose mostly 57.5 µM), inactives show at the top dose activity change, negative = inhibition, hits mostly inhibitors; actives 6.9% (n = 360,000);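 note: plate controls were vehicle for no effect and reference inhibitor for full effect; nearly all actives have a fitted effect of over 55% in size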
# Target sequence (P08659 whole entry, looked up): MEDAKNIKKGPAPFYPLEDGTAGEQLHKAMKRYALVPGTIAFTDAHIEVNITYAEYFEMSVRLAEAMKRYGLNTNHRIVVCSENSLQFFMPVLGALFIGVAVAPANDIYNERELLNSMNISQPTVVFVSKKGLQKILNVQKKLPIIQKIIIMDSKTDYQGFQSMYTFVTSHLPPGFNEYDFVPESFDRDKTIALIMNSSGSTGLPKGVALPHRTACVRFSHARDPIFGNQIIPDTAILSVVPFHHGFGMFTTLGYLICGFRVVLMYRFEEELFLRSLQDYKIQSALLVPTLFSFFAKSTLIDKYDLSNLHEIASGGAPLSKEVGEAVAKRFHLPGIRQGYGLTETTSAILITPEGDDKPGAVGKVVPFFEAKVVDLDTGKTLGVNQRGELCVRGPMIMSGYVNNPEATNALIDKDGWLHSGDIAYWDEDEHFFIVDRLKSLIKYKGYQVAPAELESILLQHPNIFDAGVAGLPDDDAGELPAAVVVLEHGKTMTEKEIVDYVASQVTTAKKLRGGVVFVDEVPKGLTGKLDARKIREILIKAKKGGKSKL
#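 Biochemical qHTS of compounds, final roughly 60 µM downward over six points, against 10 nM purified firefly luciferase using Km concentrations of substrates (10 uM D-luciferin, 10 uM ATP) in Tris acetate pH 7.5 buffer; luminescence output.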
# SMN2 splice enh = increases expression of the SMN2 splice variant. AID 1458. actives 2.8% (n = 210,000). Potency, µM (series often up to 46.1 µM), for the others: at the top dose activity change, positive = activation, actives largely listed as activators. HEK293 SMN2-luciferase splicing reporter, luminescence, 30-36 h; note: % of control where 0% means no effect; nearly all actives have a fitted effect of over 55% in size
#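 HEK293 cells carry an SMN2 minigene-luciferase reporter in which exon 7 inclusion puts luciferase in frame. Cells were seeded at 2000 cells/well, attached for 10-12 hours, then exposed to compounds for 30-36 hours at 37C before ONE-Glo luminescence.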
# ELG1 genotoxic = genotoxicity induction in ELG1-luciferase HEK293T cells; HEK293T ELG1-luciferase reporter, luminescence, 16 h; Potency, µM (top dose mostly 46 µM), without a hit: top-dose activity change, positive = activation, usual class: activators; actives 1.3% (n = 330,000); note: % of control where 0% means no effect; nearly all actives have a fitted effect of over 60% in size
#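 Cells (2,000/well) expressing the ELG1-luciferase fusion are dosed by pin tool and kept 16 hr at 37 °C, 5% CO2. Signal comes from ONE-Glo luciferase reagent after 30 min at room temperature.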
# * marks the source's active call; other numbers are inactive results; ? = inconclusive; / = no result shown; [ ] = another dose, or the depositor's remark. Calls come from the whole dose curve; as a rule, active = well fitted curve in the direction sought with a large enough effect; inconclusive = small, poorly fitted or top-dose-only effect, or another doubt; inactive = no such curve, though single readings can be large; an effect the other way counts as inactive or inconclusive. Potency is the fitted concentration of half-maximal effect.
SMILES,Rab9 prom act,NPC1 prom act,FLuc counter,SMN2 splice enh,ELG1 genotoxic
COc1ccc(CSC2=C(C#N)C(=O)NC3(CCCCC3)S2)cc1,/,/,/,-3.9%[9.22 µM],/
CCC1(C)NC(=O)N(CC(=O)Nc2cc(C)on2)C1=O (stereo not given),/,/,/,/,0.0%
COC(=O)c1ccc(/C=N/Nc2nc(C)c(C)s2)cc1,0.447µM*,0.355µM*,1.07µM*,/,-6.9%
CCc1ccccc1N(C)C(=O)C1CCCN(c2ncnc3c2nc2n3CCCCC2)C1 (stereo not given),/,/,-3.1%,/,/
C(=N\Nc1nn[nH]n1)/c1ccccc1,0.3%,-1.0%,-0.5%,-4.9%,3.2%
Cc1ccc(O)c(N=CC2=C(O)c3ccccc3C2=O)c1,?,?,6.75µM*,25.1%,?
O=CNc1ncn[nH]1,/,/,/,-5.5%[9.22 µM],/
Clc1nssc1=Nc1ccc(Br)cc1,-1.6%,3.9%,23.9µM*,-11.7%,-5.8%
CC(C)(C)C(=O)Nc1ccc(C(=O)Nc2cc(NC(=O)c3ccc(NC(=O)C(C)(C)C)cc3)cc(C(=O)O)c2)cc1,29.8%,18.2%,4.26µM*,/,11.6%
CCn1nc(C(=O)OCC(=O)c2c[nH]c3ccccc23)c2ccccc2c1=O,0.8%,4.7%,23.9µM*,-9.6%,2.7%
CC(=O)N1CC(C)Sc2ccc(S(=O)(=O)NC(C)c3ccccc3)cc21 (stereo not given),-7.9%,-2.2%,1.9%,/,-8.1%
O=Cc1c[nH]c2cccc(OCc3ccccc3)c12,29.7%,17.2%,10.7µM*,/,11.1%
c1ccc(-c2cc(N3CCCCCC3)n[nH]2)cc1,?,?,21.3µM*,?,16.4µM*
O=C(OCC(=O)N1CCN(C(=O)c2ccco2)CC1)c1cc(-c2ccccc2)nc2ccccc12,8.5%,-2.2%,15.1µM*,1.1%,-11.8%
CCOC(=O)CNC(=O)N(CCOC)CC1CCCN(C2Cc3ccccc3C2)C1 (stereo not given),8.6%,-1.0%,-0.2%,/,0.5%
O=C(N/N=C(/c1ccccc1)c1ccncc1)c1ccc2c(c1)OCO2,2.3%,-0.5%,-2.1%,-11.8%,-0.8%
COC(=O)c1ccc(CNC(=O)CCc2c[nH]c3ccccc23)cc1,-1.8%,-1.4%,4.0%,/,7.4%
Cc1ccc2nc(Nc3nc(=O)c4ccccc4n3C)nc(C)c2c1,11.1%,9.6%,2.13µM*,5.4%,-3.7%
CCc1ccc2nc3sc(C(=O)N4CCc5ccccc54)c(N)c3cc2c1,-1.8%,2.1%,-8.2%,-10.3%,10.7%
Cc1cccc(-n2nnc(-c3nc(-c4ccccc4)no3)c2N)c1C,/,/,1.1%,/,/
CC1=NN(C(N)=S)C(=O)C1N=Nc1cccc(C(=O)O)c1 (stereo not given),2.51µM*,?,4.78µM*,/,1.6%
COCCn1c(N)c(Sc2ccccc2[N+](=O)[O-])c(=O)[nH]c1=O,-5.4%,20.5%,-0.5%,/,-2.1%
O=C(COC(=O)c1ccncc1)c1ccc(Br)cc1,-4.4%,-0.8%,7.57µM*,/,-1.5%
COc1ccc(NC(=O)N/C=C/c2ccccc2)cc1,3.55µM*,2µM*,?,15.8µM*,?
C=CCN(c1ccccc1)S(=O)(=O)c1cccc(C(=O)Nc2ccc(N3CCOCC3)cc2)c1,-2.9%,-4.2%,-15.9%,/,-11.3%
SMILES,Rab9 prom act,NPC1 prom act,FLuc counter,SMN2 splice enh,ELG1 genotoxic
Cc1cc(N2CCN(C)CC2)nc2ccc(NC(=O)c3ccc(Br)o3)cc12,22.0%,?,15.1µM*,-2.5%,3.2%
N#C/C(=C\c1ccccc1OCC(=O)O)c1nc2ccccc2[nH]1,-3.1%,-2.7%,?,/,-1.0%
Cc1nc(NC2CCCCC2)c2nc(-c3ccccc3)n(CCCN3CCOCC3)c2n1,/,/,/,-33.0%,/
Cc1ccc(NC(=O)C2CCN(S(=O)(=O)c3cccc4nonc34)CC2)c(Cl)c1,/,/,-7.4%,7.7%,/
CN1C2CCCC1CC(NC(=O)c1nn(C)c3ccccc13)C2 (stereo not given),3.8%[46.1 µM],4.3%[46.1 µM],/,/,/
O=C(COc1ccc2c(c1)OCO2)NCc1cccs1,/,/,/,/,8.3%
O=C(Nc1ccc(Cl)cn1)c1ccc(COc2ccccc2Br)o1,?,27.9%,?,12.6µM*,5.0%
Cc1ccc(S(=O)(=O)NCC(c2cccnc2)N2CCc3ccccc32)cc1 (stereo not given),-0.8%,0.9%,2.1%,/,-2.9%
COc1ccccc1NC(=O)Nc1ccc2c(c1)nc(C)n2C,0.562µM*,0.631µM*,1.51µM*,12.6µM*,?
COc1ccc(/C=N/N=C/c2ccc(OC)cc2)cc1,4.3%,2.6%,?,/,3.9%
COc1ccc(/C=C2/C(=O)N(c3ccccc3)N=C2C)cc1OC,-2.1%,-3.7%,6.01µM*,/,10.8%
Cc1cc(C(=O)NCCc2ccccc2)ccc1[N+](=O)[O-],3.98µM*,2.24µM*,13.5µM*,11.2µM*,?
Cc1cc(C)nc(-n2nc(C)c3c2NC(=O)CC3c2ccccc2OC(C)C)n1 (stereo not given),/,/,-2.2%,/,/
Cc1ccc(NC(=O)Nc2ccc3nc(N4CCN(C)CC4)cc(C)c3c2)cc1C,/,/,-14.7%,/,/
O=C(Nc1cccc(F)c1)N1CCCC2(CCN(C(=O)c3cc(C(F)(F)F)cc(C(F)(F)F)c3)CC2)C1,/,/,/,-5.1%,/
Cc1cccc(NS(=O)(=O)c2ccc3c(c2)OCCO3)c1,-0.5%,-0.7%,4.3%,14.1µM*,-6.6%
Cc1ccc(-c2nnc(SCC(=O)NCc3ccccc3)o2)cc1,/,/,-10.3%,-7.4%,/
O=C(N/N=C/c1ccoc1)c1ccccc1Br,9.4%,-5.0%,-4.5%,/,7.5%
Cc1cc(OC(=O)c2cccs2)ccc1C(C)C,-0.7%,-0.2%,3.01µM*,3.4%,0.6%
Fc1ccc(-c2onc3ccc(C4OCCO4)cc23)cc1,5.8%,6.2%,8.49µM*,-12.1%,-5.4%
Cc1c(/C=N/O)sc2ccccc12,-1.2%,-4.4%,?,/,1.4%
Cc1ccc2nc(C3CCCN(C(=S)Nc4cccc(C)c4C)C3)[nH]c2c1 (stereo not given),-3.3%,-2.4%,?,-12.3%,-2.7%
COc1ccccc1CC(=O)Nc1cccc2c1CCCC2,-3.5%,-6.9%,-2.1%,4.47µM*,3.0%
CCN(CC)CCNC(=O)c1ccc(NC(=O)c2cn(-c3ccc(F)cc3)nc2-c2cccc(OC)c2)cc1,-0.8%,0.5%,?,/,?
COc1ccc2oc(-c3cccc(NC(=O)c4sc5c([N+](=O)[O-])cccc5c4Cl)c3)nc2c1,/,/,-3.9%,9.5%,/
O=C(N/N=C/c1cn(-c2cccs2)nc1-c1ccccc1)c1ccccc1Cl,-2.8%,5.9%,12µM*,20µM*,5.1%
CCn1ccc2cc(S(=O)(=O)N3CCCN(C(=O)Nc4ccc(C)c(F)c4)CC3)ccc21,/,/,-14.2%,/,/
COc1ccc(C2=NOC(Cn3nc(-c4ccccc4)cc3C(=O)NCc3ccccc3OC)C2)cc1 (stereo not given),/,/,/,/,-2.2%
CN(C)c1ccc(C2C3CCCc4ccccc4C3=NN2C)cc1 (stereo not given),3.16µM*,?,19µM*,/,9.0%
COc1cc(NC(=O)c2c(C)oc3ncnc(N4CCCCC4)c23)cc(OC)c1,/,/,-0.5%,/,/
